For experiment [1], the system named is PRMT1 (protein arginine N-methyltransferase 1). The experiment can be described thus: PRMT1 binders on small-molecule microarrays, primary screen, biochemical, small-molecule microarray, 635 nm fluorescence (AID 1088).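 Note: binding of Prmt1 protein to compounds spotted on small-molecule microarray slides.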 As to conditions: small-molecule microarray binding, higher = more signal.
A short description of experiment [2]: yeast growth modulation, basal conditions, primary screen, YJM789 clinical isolate, OD600, 24 h (AID 1089).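 Note: growth of clinical yeast isolate S. cerevisiae YJM 789 seeded 1000 cells per well; test concentration not given here.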 As to conditions: S. cerevisiae YJM789 growth, higher = more signal, called active from +8 up or from −8 down.
Experiment [3] is described as follows: fission yeast growth modulation, primary screen, strain 972, OD600, 24 h, no modulator (AID 1090).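 Note: basal condition with compound alone and no growth modifier present; test concentration not given here.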 As to conditions: S. pombe 972 growth, higher = more signal, called active from +8 up or from −8 down.
Experiment [4] in a line: S. cerevisiae growth modulation with rapamycin, primary screen, strain BY4716, OD600, 96 h (AID 1091). Note: test concentration not given here. As to conditions: higher = more signal, called active from +8 up or from −8 down.
The target in experiment [5] is Torsin-1A-interacting protein 2 (Homo sapiens) (UniProt Q8NFQ8). Nature of the experiment: LULL1 binders on small-molecule microarray, primary screen, cell lysate, human LULL1 lysate, 635/667 nm fluorescence (AID 1092).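 Note: probe is lysate of COS7 cells overexpressing human LULL1; score merges per-feature 667 nm fluorescence with signal-to-noise.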 Conditions: hLULL1 lysate binding, 635 nm fluorescence, higher = more signal.
Torsin-1A-interacting protein 2 (Homo sapiens), sequence (Q8NFQ8 whole entry, looked up): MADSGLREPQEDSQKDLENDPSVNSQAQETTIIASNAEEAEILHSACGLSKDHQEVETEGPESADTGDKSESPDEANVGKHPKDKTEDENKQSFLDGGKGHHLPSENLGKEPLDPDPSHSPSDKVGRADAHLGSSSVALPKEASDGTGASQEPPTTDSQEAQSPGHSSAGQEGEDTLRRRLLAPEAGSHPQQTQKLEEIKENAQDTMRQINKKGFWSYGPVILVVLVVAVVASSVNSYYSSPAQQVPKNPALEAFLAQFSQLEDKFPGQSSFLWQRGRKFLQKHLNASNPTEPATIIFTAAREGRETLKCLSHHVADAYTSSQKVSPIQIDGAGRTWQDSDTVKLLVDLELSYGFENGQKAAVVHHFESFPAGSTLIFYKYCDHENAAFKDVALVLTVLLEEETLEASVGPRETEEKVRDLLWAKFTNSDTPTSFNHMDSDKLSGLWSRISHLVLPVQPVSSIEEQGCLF
The nature of experiment [6]: E. coli growth modulation, two-sided OD650, primary screen, E. coli filamentation project, strain DRC41, 24 h (AID 1093).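 Note: MC1000 strain lacking acrAB efflux and sulA so SOS filamentation is blocked; test concentration not given here.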 As to conditions: OD650, 24 h, higher = more signal, called active from +8 up or from −8 down.
Experiment [7] can be described thus: small-molecule microarray binders of probe aLefty2, primary screen, biochemical, biotinylated probe, 635/667 nm fluorescence (AID 1094).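 Note: score merges spot fluorescence near 667 nm with spot signal-to-noise ratio.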 Conditions: higher = more signal.
The test system of experiment [8] is Noggin (protein binding on small-molecule microarray). The experiment can be described thus: Noggin binders on small-molecule microarray, primary screen, biochemical, 635/667 nm fluorescence (AID 1095).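 Note: score merges 667 nm feature fluorescence with signal to noise over triplicate slides.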 As to conditions: 635 nm fluorescence, higher = more signal.
In experiment [9] the target is Neurogenic locus notch homolog protein 3 (Homo sapiens) (UniProt Q9UM47). Nature of the experiment: NOTCH3 binders on small-molecule microarray, primary screen, biochemical, 635/667 nm fluorescence (AID 1096). As to conditions: NOTCH3 binding, 635 nm fluorescence, higher = more signal.
Neurogenic locus notch homolog protein 3 (Homo sapiens), sequence (Q9UM47 whole entry, looked up): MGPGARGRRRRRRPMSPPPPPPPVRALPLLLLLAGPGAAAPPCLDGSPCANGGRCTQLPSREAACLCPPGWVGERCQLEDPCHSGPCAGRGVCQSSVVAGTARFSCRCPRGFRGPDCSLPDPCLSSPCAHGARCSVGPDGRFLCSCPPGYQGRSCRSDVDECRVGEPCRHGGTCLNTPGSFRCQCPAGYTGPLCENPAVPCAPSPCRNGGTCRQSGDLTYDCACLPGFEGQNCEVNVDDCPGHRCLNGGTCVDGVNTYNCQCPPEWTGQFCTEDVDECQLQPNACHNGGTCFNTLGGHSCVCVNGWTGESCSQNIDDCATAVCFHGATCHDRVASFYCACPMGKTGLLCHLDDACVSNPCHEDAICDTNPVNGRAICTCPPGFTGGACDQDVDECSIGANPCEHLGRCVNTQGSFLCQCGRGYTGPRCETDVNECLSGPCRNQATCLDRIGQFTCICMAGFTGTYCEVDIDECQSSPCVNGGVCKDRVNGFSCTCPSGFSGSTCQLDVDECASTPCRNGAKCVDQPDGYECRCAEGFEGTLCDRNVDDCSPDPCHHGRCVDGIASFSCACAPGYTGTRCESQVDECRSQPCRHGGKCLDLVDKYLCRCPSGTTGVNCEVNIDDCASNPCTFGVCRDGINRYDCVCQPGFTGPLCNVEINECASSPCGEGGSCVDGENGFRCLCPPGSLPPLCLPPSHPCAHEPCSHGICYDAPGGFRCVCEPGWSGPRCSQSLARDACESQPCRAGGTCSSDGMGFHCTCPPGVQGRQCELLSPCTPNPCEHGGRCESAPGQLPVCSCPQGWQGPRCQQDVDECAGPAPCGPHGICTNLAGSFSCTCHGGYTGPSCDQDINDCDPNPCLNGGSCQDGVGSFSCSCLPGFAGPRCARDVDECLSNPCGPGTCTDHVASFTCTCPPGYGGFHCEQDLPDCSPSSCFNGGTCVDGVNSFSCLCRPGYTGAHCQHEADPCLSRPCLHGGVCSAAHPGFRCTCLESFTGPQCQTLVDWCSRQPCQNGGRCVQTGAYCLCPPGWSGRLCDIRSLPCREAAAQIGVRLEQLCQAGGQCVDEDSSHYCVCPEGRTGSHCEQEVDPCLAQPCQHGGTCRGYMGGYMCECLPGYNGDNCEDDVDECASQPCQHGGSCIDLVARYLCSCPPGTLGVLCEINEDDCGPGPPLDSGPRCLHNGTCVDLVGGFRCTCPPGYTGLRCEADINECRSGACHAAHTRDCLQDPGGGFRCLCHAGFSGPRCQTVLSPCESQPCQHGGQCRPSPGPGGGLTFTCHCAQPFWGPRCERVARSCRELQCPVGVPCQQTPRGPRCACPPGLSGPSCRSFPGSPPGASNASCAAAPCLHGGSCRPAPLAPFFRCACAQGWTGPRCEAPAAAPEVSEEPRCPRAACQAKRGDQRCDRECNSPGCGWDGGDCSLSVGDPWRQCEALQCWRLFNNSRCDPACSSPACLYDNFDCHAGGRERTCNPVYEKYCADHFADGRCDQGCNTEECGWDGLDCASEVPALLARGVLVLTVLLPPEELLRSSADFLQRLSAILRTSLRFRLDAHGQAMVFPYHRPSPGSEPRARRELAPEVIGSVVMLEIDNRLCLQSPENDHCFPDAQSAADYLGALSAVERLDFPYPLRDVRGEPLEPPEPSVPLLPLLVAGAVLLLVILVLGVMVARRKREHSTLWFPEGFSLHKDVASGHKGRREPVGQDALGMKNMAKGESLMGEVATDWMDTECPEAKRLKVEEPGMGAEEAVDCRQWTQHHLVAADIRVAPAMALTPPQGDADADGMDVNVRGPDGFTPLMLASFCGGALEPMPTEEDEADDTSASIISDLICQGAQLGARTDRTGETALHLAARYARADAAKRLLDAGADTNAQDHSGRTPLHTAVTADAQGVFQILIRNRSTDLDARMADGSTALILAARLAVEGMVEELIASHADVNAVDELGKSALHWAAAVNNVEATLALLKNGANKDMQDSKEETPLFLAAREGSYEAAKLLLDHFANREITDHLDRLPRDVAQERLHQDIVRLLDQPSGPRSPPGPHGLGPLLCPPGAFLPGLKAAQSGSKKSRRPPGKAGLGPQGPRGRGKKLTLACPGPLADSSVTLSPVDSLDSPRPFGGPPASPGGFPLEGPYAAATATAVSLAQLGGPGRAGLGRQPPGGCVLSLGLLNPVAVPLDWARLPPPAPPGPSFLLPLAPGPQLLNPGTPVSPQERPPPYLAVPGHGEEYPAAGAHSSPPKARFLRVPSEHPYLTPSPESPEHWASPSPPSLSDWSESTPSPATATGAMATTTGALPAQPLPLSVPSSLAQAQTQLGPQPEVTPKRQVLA
The nature of experiment [10]: small-molecule microarray binders of probe aEGFR, primary screen, biochemical, biotinylated probe, 635/667 nm fluorescence (AID 1097).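 Note: probe is a biotinylated anti-EGFR antibody binding compounds printed on slides; score combines fluorescence near 667 nm and signal to noise of each spot.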 As to conditions: higher = more signal.

SMILES strings stand for the structures. Activity calls are given as the source filed them.

On to `COc1ccc(CCN2C(=O)[C@@]3(c4ccc([N+](=O)[O-])cc4)CC(=O)N(C4CCCCC4)[C@@H]3c3ccc(CO)cc32)cc1`, for which the composite z-score in experiment [1] was 1.09; in experiment [5], 0.479; in experiment [7], -0.0246; in [8], 0.792; in experiment [9], 0.441; in experiment [10], -0.1. For the same molecule, the z-score in [2] is -1.82 (inactive); in experiment [3], 0.701 (inactive); in experiment [4] it was -1.83 (inactive); in experiment [6] it was 0.483 (inactive).
For `COC(=O)[C@@]1(Cc2ccc(OC)cc2)[C@H]2c3cc(C(=O)N4CCCC4)n(Cc4ccsc4Br)c3C[C@H]2CN1C(=O)c1ccccc1`, the composite z-score in experiment [1] is -0.356; in experiment [5], 2.91; in experiment [7], 0.498; in experiment [8], -0.0969; in experiment [9], 0.855; in experiment [10], 0.122. Moreover, the z-score in experiment [2] was -0.168 (inactive); in [3], 0.0021 (inactive); in experiment [4] it was -0.887 (inactive); in [6], -0.29 (inactive).
Turning to `Cc1ccc(S[C@]2(C(=O)NCCN3CCOCC3)CC(=O)N(Cc3ccccc3)[C@@H]2c2ccc(CO)cc2I)cc1`, the composite z-score in [1] was 0.01; in experiment [5], 2.07; in experiment [7], 0.0769; in experiment [8], -1.57; in experiment [9], -0.791; in [10], -0.378. For the same molecule, the z-score in [2] was -0.605 (inactive); in experiment [3], -3 (inactive); in experiment [4] it was 0.576 (inactive); in experiment [6], -1.17 (inactive).
Turning to `O=C1NC(=O)C2C1C=CC(C(O)C(c1ccccc1)c1ccccc1)N2Nc1ccc(Cl)cc1Cl` (stereo not given), the composite z-score in experiment [1] is 0.532; in experiment [5] it was 2.86; in [7] it was 0.185; in experiment [8] it was 0.561; in experiment [9], 0.982; in experiment [10], -0.0267. For the same molecule, the z-score was -0.111 (inactive) in experiment [2], -0.767 (inactive) in [3], 1.5 (inactive) in experiment [4] and -1.27 (inactive) in experiment [6].
With `COc1ccc([Si](C)(C)[C@@H]2[C@@H](CC(=O)N3Cc4ccccc4C[C@H]3CO)O[C@]3(C(=O)N(C)c4c(Br)cc(C)cc43)[C@H]2C)cc1`, the composite z-score in experiment [1] was 1.54; in experiment [5] it was 1.84; in experiment [7], -0.174; in experiment [8], 1.55; in experiment [9] it was 1.12; in experiment [10] it was -0.0409. Besides, the z-score was -0.069 (inactive) in experiment [2], 1.2 (inactive) in experiment [3], 2.03 (inactive) in [4] and 0.064 (inactive) in [6].
As to `CCOC(=O)C=Cc1cc([N+](=O)[O-])ccc1O`, the composite z-score in experiment [1] was 0.385; in experiment [5] it was 0.381; in experiment [7], -0.088; in [8], -0.609; in experiment [9], -0.465; in experiment [10], -0.141. Further, the z-score in experiment [2] was -1.21 (inactive); in [3] it was -0.201 (inactive); in experiment [4] it was -1.62 (inactive); in experiment [6], -0.828 (inactive).
As to `CN(C)C(=O)[C@@]1(Cc2ccccc2CN=[N+]=[N-])N=C(c2ccc(OCCCO)cc2)O[C@H]1c1ccccc1`, the composite z-score in experiment [1] is 1.32; in experiment [5], 3.32; in experiment [7] it was 0.0561; in [8] it was 0.788; in experiment [9], 0.301; in experiment [10], -0.0356. In addition, the z-score in experiment [2] is 0.365 (inactive); in experiment [3], 0.0586 (inactive); in experiment [4] it was 34.7 (active); in [6], 0.632 (inactive).
In the case of `CC1CC/C=C\[C@H]2OC34C=CCN(Cn5nnc6ccccc65)C(=O)[C@H]3N(C(CO)C(C)C)C(=O)[C@@H]4C2C(=O)O1` (stereo not given in full), the composite z-score in experiment [1] is 1.34; in [5] it was 3.28; in experiment [7], 0.0723; in experiment [8], -0.772; in experiment [9], 0.113; in [10], -0.0987. In addition, the z-score was -0.973 (inactive) in [2], -1.02 (inactive) in experiment [3], -0.931 (inactive) in experiment [4] and 0.309 (inactive) in experiment [6].
With `COc1ccc(C#Cc2ccc3c(c2)[C@]2(C(=O)N3)[C@H](c3ccccc3OCCO)N3[C@H](c4ccccc4)[C@H](c4ccccc4)OC(=O)[C@H]3[C@@H]2C(=O)O)cc1`, the composite z-score in experiment [1] is 1.54; in experiment [5], 3.09; in experiment [7], 0.111; in experiment [8], 1.11; in [9] it was 1.03; in [10], 0.122. Moreover, the z-score is 3.22 (inactive) in experiment [2], 1.13 (inactive) in experiment [3], 0.629 (inactive) in experiment [4] and 0.0706 (inactive) in [6].
Consider `COC(=O)[C@@]1(Cc2ccc(OC)cc2)[C@H]2c3cc(C(=O)N(C)C)n(CCN4CNCC4=O)c3C[C@H]2CN1C(=O)c1ccccc1`, for which the composite z-score in [1] was -1.13; in [5], 0.324; in experiment [7], -0.0877; in experiment [8] it was 0.788; in experiment [9] it was -0.325; in [10] it was 0.107. The z-score in [2] is -0.693 (inactive); in experiment [3] it was 0.687 (inactive); in experiment [4], -0.567 (inactive); in experiment [6] it was 0.288 (inactive).
Consider `C=C(CCCC)C(=O)CC[C@H](OC(=O)c1cccnc1)c1ccccc1OCCO`, for which the composite z-score in experiment [1] is 0.449; in experiment [5], -0.0709; in experiment [7], -0.19; in experiment [8], 0.282; in experiment [9] it was 0.214; in experiment [10], -0.0656. The z-score in experiment [2] was -2.23 (inactive); in [3], -2.01 (inactive); in [4] it was -1.34 (inactive); in experiment [6], 0.576 (inactive).
For `CCCC[C@@H]1C[C@H]1[C@@H](NC(=O)c1ccco1)c1ccc(Cl)cc1`, the composite z-score in experiment [1] was 0.44; in [5], 2.89; in [7], 0.164; in [8], -0.576; in [9], 0.889; in [10] it was 0.0271. Besides, the z-score is 0.622 (inactive) in experiment [2], 0.362 (inactive) in experiment [3], 0.384 (inactive) in experiment [4] and -0.815 (inactive) in [6].
With `[N-]=[N+]=NCc1ccccc1C[C@]1(C(=O)O)N=C(c2ccc(OCCCO)cc2)O[C@H]1c1ccccc1N=[N+]=[N-]`, the composite z-score in experiment [1] was 1.56; in experiment [5] it was 3.21; in experiment [7], -0.128; in experiment [8] it was 0.435; in experiment [9], 1.14; in experiment [10] it was 0.012. The z-score in experiment [2] is 0.869 (inactive); in experiment [3], -0.742 (inactive); in [4], 0.924 (inactive); in experiment [6], 0.644 (inactive).
Regarding `C=CCOC(=O)[C@@H]1[C@H]2C(=O)O[C@H](c3ccccc3)[C@H](c3ccccc3)N2[C@H](c2ccc(OCCOC(=O)[C@@H]3C[C@@H]4C(=O)N[C@@H](CCCCN(C)C)C(=O)N4[C@@H]3c3ccc(O)cc3)cc2)[C@@]12C(=O)Nc1ccc(I)cc12`, the composite z-score in experiment [1] was 1.51; in experiment [5] it was 2.95; in experiment [7], -0.119; in experiment [8] it was 1.24; in [9], 1.11; in experiment [10] it was 0.0727. Also, the z-score in experiment [2] was 0.767 (inactive); in experiment [3], -0.858 (inactive); in [4], 1.51 (inactive); in [6], -0.907 (inactive).

These data come from PubChem BioAssay.
